In PubChem BioAssay AID1259374 (The Scripps Research Institute Molecular Screening Center, 2018):
The campaign covered roughly 650,000 compounds. About 5,900 (0.91%) were called active. The list comes from a sample in which actives are over-represented; it also holds similar structures and randomly drawn compounds. A number with no mark means an inactive call. Rule as the data show it: active = inhibition above about 50%; inactive = the rest.

molecular target: Microphthalmia-associated transcription factor (Homo sapiens) (UniProt O75030); test: MITF inhibitors, primary screen, biochemical, AlphaScreen, human (AID 1259374); settings: AlphaScreen MITF homodimerization, bead proximity signal; at 2.6 µM; stronger effect = higher value;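 also: 0% = vehicle wells with protein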
Sequence (O75030 whole entry, looked up): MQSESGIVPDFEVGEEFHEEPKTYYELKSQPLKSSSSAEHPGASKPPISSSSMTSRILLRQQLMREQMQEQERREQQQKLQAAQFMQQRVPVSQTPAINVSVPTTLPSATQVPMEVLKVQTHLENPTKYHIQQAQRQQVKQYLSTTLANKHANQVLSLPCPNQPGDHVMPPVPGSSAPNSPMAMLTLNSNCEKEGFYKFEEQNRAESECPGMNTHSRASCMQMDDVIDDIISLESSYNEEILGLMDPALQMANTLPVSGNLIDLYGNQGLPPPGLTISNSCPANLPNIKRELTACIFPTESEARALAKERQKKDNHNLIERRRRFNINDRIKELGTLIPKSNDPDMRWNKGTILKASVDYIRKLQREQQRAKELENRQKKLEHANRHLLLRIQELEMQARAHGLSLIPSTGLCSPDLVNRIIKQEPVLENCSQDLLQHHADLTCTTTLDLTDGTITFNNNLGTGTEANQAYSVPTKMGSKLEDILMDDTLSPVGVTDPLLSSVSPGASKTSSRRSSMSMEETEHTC

**Q.** With `COc1ccc(-c2nc(N)c3[nH]cnc3n2)cc1` as the molecule, how does the inhibition read?
**A.** -0.37%

**Q.** For `C[C@@H](c1ccccc1)N1C(=O)[C@H]2[C@H]3[C@H](O)C=CC(=O)[C@@H]3CC[C@H]2C1=O`, which inhibition is on record?
**A.** 17.6%

**Q.** Which inhibition does the source give for `Cn1c(=O)n(Cc2cc3c(cc2Cl)OCO3)c2cccnc21` here?
**A.** 13.7%

**Q.** Which inhibition does the source give for `Oc1c(CN2CCOCC2)ccc(CN2CCOCC2)c1O` here?
**A.** 52% (active)

**Q.** With `CNC(=O)c1cc(F)ccc1Nc1cc(Nc2ccc(NC(C)=O)cn2)ncc1C(F)(F)F` as the molecule, how does the inhibition read?
**A.** 1.21%

**Q.** For `COc1ccc(C(=O)CCNC(Cc2cnc[nH]2)C(=O)O)cc1` (centres undefined), which inhibition is on record?
**A.** 34.2%

**Q.** With `COc1ccc(NC(=O)CN2CCN(C)CC2)c(OC)c1` as the molecule, how does the inhibition read?
**A.** 105% (active)

**Q.** `N#Cc1ccc(-c2cccnc2)nc1SCC(=O)c1ccc(Cl)cc1` was tested. Which inhibition did it give?
**A.** -7.18%

**Q.** How did the inhibition turn out when `CCCCC(=O)NC(c1ccco1)c1ccc2cccnc2c1O` (centres undefined) was run?
**A.** 33%

**Q.** For `c1ccc(CNc2cc(N3CCc4ccccc4C3)ncn2)cc1`, which inhibition is on record?
**A.** -8.87%

**Q.** For `CCOc1ccc(-c2ncnn2-c2sc3c(c2C#N)CCCC3)cc1`, which inhibition is on record?
**A.** -3.27%

**Q.** With `COc1ccc(CN2CCC(C(N)=O)CC2)cc1OC` as the molecule, how does the inhibition read?
**A.** 1.23%

**Q.** How did the inhibition turn out when `Cn1c(-c2ccccc2)cnc1NCc1cccc(F)c1` was run?
**A.** 38%

**Q.** `COc1ccc(/C=C2/C(=O)NC(=O)N(c3ccccc3C)C2=O)cc1OC` was tested. Which inhibition did it give?
**A.** 1.35%

**Q.** For `COc1ccc(NC(=O)c2cc3n(n2)C(C(F)(F)F)CC(c2ccc(OC)c(OC)c2)N3)cc1OC` (centres undefined), which inhibition is on record?
**A.** 63.8% (active)

**Q.** Which inhibition does the source give for `COC(=O)C1(C)NC(c2ccc(C)cc2)C2C(=O)N(c3ccc(F)cc3)C(=O)C21` (centres undefined) here?
**A.** 77.9% (active)

**Q.** With `NC(=O)c1ccccc1NC(=O)CNCc1ccco1` as the molecule, how does the inhibition read?
**A.** -15.5%

**Q.** `O=C(c1ccccc1)c1cccc(NC(=O)C2CCCCC2)c1` was tested. Which inhibition did it give?
**A.** -1.02%

**Q.** `CC1C2Oc3ccccc3C1Oc1ccccc12` (centres undefined) was tested. Which inhibition did it give?
**A.** 4.85%

**Q.** With `CCNc1nc(OC)cc(OC)n1` as the molecule, how does the inhibition read?
**A.** -5.7%

**Q.** How did the inhibition turn out when `Cc1nc(Nc2ccncc2)cc(-c2ccc(F)cc2)n1` was run?
**A.** 0.1%

**Q.** With `O=c1oc(-c2cccc3ncccc23)nn1Cc1cccnc1` as the molecule, how does the inhibition read?
**A.** -6.6%

**Q.** With `COc1ccc2c(c1)CC(C(=O)Nc1ccc(-c3cn[nH]c3)cc1C(=O)NCc1ccccc1)CO2` (centres undefined) as the molecule, how does the inhibition read?
**A.** 24.1%

**Q.** For `CC1CCN(S(=O)(=O)c2ccc(Cl)c(C(=O)Nc3ccccc3[N+](=O)[O-])c2)CC1`, which inhibition is on record?
**A.** 51% (active)

**Q.** How did the inhibition turn out when `Cc1ccc(CS(=O)(=O)CCC(=O)NCc2ccc(F)cc2)cc1` was run?
**A.** 9.88%

**Q.** `CN1CCN(CCOCCOc2ccc3c(c2)CCC3)CC1` was tested. Which inhibition did it give?
**A.** 11.3%

**Q.** `COc1cc(CN2CCN(Cc3ccc(OC)c(OC)c3)CC2)cc(OC)c1` was tested. Which inhibition did it give?
**A.** 71.4% (active)

**Q.** For `Cc1nn(C)c(C)c1NC(=O)Cn1nc2n(Cc3ccc(F)cc3)c3ccccc3n2c1=O`, which inhibition is on record?
**A.** 12.6%

**Q.** `Cc1ccc(-c2c(C(=O)Nc3cccc(O)c3)oc(=O)c3ccccc23)cc1` was tested. Which inhibition did it give?
**A.** 26.8%

**Q.** How did the inhibition turn out when `COc1ccc(OC)c(CN2CCN(Cc3ccc(Cl)cc3)CC2)c1` was run?
**A.** 82.1% (active)

**Q.** How did the inhibition turn out when `C=CCN(CC=C)CCCOc1ccc([N+](=O)[O-])c(C)c1` was run?
**A.** 22.8%

**Q.** For `Cc1c(C(=O)Nc2ccc(F)cc2)sc2ncnc(N3CCc4ccccc4C3)c12`, which inhibition is on record?
**A.** -2.5%

**Q.** `CCOc1ccc(OCCN2CCNCC2)cc1` was tested. Which inhibition did it give?
**A.** 12.2%

**Q.** How did the inhibition turn out when `CN(CCC(=O)O)Cc1cccc(Cl)c1` was run?
**A.** 69.7% (active)

**Q.** How did the inhibition turn out when `COc1ccccc1-c1nnc(SCCN2CCOCC2)n1C` was run?
**A.** 0.66%

**Q.** How did the inhibition turn out when `CN(C(=O)c1ccccc1)c1cccc(N)c1` was run?
**A.** -4.8%

**Q.** Which inhibition does the source give for `CCOc1cc(/C=N/O)ccc1OCc1cccc(F)c1` here?
**A.** 9.06%

**Q.** Which inhibition does the source give for `NS(=O)(=O)c1ccc2nc(NC(=O)COc3ccccc3)sc2c1` here?
**A.** 5.22%

**Q.** Which inhibition does the source give for `Clc1ccc(-c2csc(Nc3cccc4ccccc34)n2)cc1Cl` here?
**A.** 0.76%

**Q.** `CC(=O)Nc1ccc(C(=O)N/N=C/c2cccc(C)n2)cc1` was tested. Which inhibition did it give?
**A.** 9.97%

**Q.** How did the inhibition turn out when `CC(NCCCN1CCOCC1)C(=O)Nc1ccccc1` (centres undefined) was run?
**A.** 77.6% (active)

**Q.** How did the inhibition turn out when `CCNCc1ccc(OCC(=O)Nc2ccc(OC)cc2)c(OC)c1` was run?
**A.** -12.6%

**Q.** Which inhibition does the source give for `CC(C)N1CCC(N2CCN(Cc3cc(F)ccc3F)CC2CCO)CC1` (centres undefined) here?
**A.** 5.34%

**Q.** Which inhibition does the source give for `O=C(COc1ccc(Cl)cc1Cl)Nc1cccc(Br)c1` here?
**A.** -1.08%

**Q.** For `CCN(CC)CCN(CC)Cc1c(F)cccc1F`, which inhibition is on record?
**A.** 6.2%

**Q.** With `O=C1OC(c2ccccc2Cl)=N/C1=C\c1ccccc1[N+](=O)[O-]` as the molecule, how does the inhibition read?
**A.** -1.22%

**Q.** For `O=C(COc1ccc(Cl)cc1)N/N=C/c1ccc([N+](=O)[O-])c(O)c1`, which inhibition is on record?
**A.** -8.51%

**Q.** `COc1cc(CN2CCN(C(=O)C(c3ccccc3)c3ccccc3)CC2)cc(OC)c1OC` was tested. Which inhibition did it give?
**A.** 53.1% (active)

**Q.** `CNC(=O)NC(=O)CSc1ncnc2sc(-c3ccccc3)cc12` was tested. Which inhibition did it give?
**A.** 9.51%

**Q.** For `CC(NC(=O)Cn1c(C2CC2)nc2ccccc21)C1CC2CCC1C2` (centres undefined), which inhibition is on record?
**A.** 5%

**Q.** For `CCOc1ccccc1Nc1nnc(Cc2ccc(OC)cc2)c(=O)[nH]1`, which inhibition is on record?
**A.** 24.2%

**Q.** Which inhibition does the source give for `O=C(CSc1ccc(-c2ccccn2)nn1)Nc1ccccc1` here?
**A.** 49.6%

**Q.** How did the inhibition turn out when `c1ccc(COc2ccccc2CNCc2cccnc2)cc1` was run?
**A.** -4.27%

**Q.** `CC(=O)NC(c1cccs1)c1cc(Cl)c2cccnc2c1O` (centres undefined) was tested. Which inhibition did it give?
**A.** 59.1% (active)

**Q.** For `CN1CCN(c2ncnc3c2cnn3-c2ccc(Cl)c(Cl)c2)CC1`, which inhibition is on record?
**A.** 10.1%

**Q.** How did the inhibition turn out when `COc1ccc(C(CNCc2cc(=O)oc3cc4c(cc23)CCC4)N2CCOCC2)cc1` (centres undefined) was run?
**A.** 85.3% (active)

**Q.** `CCN(CC)C(=O)C(Cc1ccccc1)NCC(=O)Nc1ccc(C)cc1` (centres undefined) was tested. Which inhibition did it give?
**A.** 10.3%

**Q.** How did the inhibition turn out when `COc1ccc(-c2noc(=O)n2CC(=O)N(c2ccccc2)c2ccccc2)cc1` was run?
**A.** 2.22%

**Q.** With `c1ccc(CN2CCC(Nc3nc(NCc4ccc5c(c4)OCO5)nc4c3ncn4C3CCCCC3)CC2)cc1` as the molecule, how does the inhibition read?
**A.** 16.3%
